# Where two headings read alike, the source gives them in different places.
# System: AURKA
# Settings: read-out: apparent Kd, n = 1
substance,measurement,setting,value
Lestaurtinib,potency estimated from few doses,"compound concentrations:100 nM and 1000 nM (sheet 'Lestaurtinib' of Supplementary Table 1),run:Lestaurtinib_02407_R1,Plate:MR005",0.0163 µM
same,potency estimated from few doses,"compound concentrations:100 nM and 1000 nM (sheet 'Lestaurtinib' of Supplementary Table 1),run:Lestaurtinib_02407_R2,Plate:MR005",0.0183 µM
same,potency estimated from few doses,"compound concentrations:100 nM and 1000 nM (sheet 'Lestaurtinib' of Supplementary Table 1),run:Lestaurtinib_02407_R3,Plate:MR005",0.0182 µM
same,potency estimated from few doses,"compound concentrations:100 nM and 1000 nM (sheet 'Lestaurtinib' of Supplementary Table 1),run:Lestaurtinib_02422_R1,Plate:MR006",0.0153 µM
same,potency estimated from few doses,"compound concentrations:100 nM and 1000 nM (sheet 'Lestaurtinib' of Supplementary Table 1),run:Lestaurtinib_02422_R2,Plate:MR006",0.0074 µM
same,potency estimated from few doses,"compound concentrations:100 nM and 1000 nM (sheet 'Lestaurtinib' of Supplementary Table 1),run:Lestaurtinib_02437_R1,Plate:MR007",0.0209 µM
same,potency estimated from few doses,"compound concentrations:100 nM and 1000 nM (sheet 'Lestaurtinib' of Supplementary Table 1),run:Lestaurtinib_02437_R2,Plate:MR007",0.0218 µM
same,potency estimated from few doses,"compound concentrations:100 nM and 1000 nM (sheet 'Lestaurtinib' of Supplementary Table 1),run:Lestaurtinib_02437_R3,Plate:MR007",0.00354 µM
same,potency estimated from few doses,"compound concentrations:100 nM and 1000 nM (sheet 'Lestaurtinib' of Supplementary Table 1),run:Lestaurtinib_02438_R1,Plate:MR008",0.0154 µM
same,potency estimated from few doses,"compound concentrations:100 nM and 1000 nM (sheet 'Lestaurtinib' of Supplementary Table 1),run:Lestaurtinib_02438_R2,Plate:MR008",0.0181 µM
same,potency estimated from few doses,"compound concentrations:100 nM and 1000 nM (sheet 'Lestaurtinib' of Supplementary Table 1),run:Lestaurtinib_02438_R3,Plate:MR008",0.0167 µM
same,potency estimated from few doses,"compound concentrations:100 nM and 1000 nM (sheet 'Lestaurtinib' of Supplementary Table 1),run:Lestaurtinib_02443_R1,Plate:MR009",0.019 µM
same,potency estimated from few doses,"compound concentrations:100 nM and 1000 nM (sheet 'Lestaurtinib' of Supplementary Table 1),run:Lestaurtinib_02443_R3,Plate:MR009",0.022 µM
same,potency estimated from few doses,"compound concentrations:100 nM and 1000 nM (sheet 'Lestaurtinib' of Supplementary Table 1),run:Lestaurtinib_02473_R1,Plate:MR010",0.02 µM
same,potency estimated from few doses,"compound concentrations:100 nM and 1000 nM (sheet 'Lestaurtinib' of Supplementary Table 1),run:Lestaurtinib_02473_R3,Plate:MR010",0.0161 µM
same,potency estimated from few doses,"compound concentrations:100 nM and 1000 nM (sheet 'Lestaurtinib' of Supplementary Table 1),run:Lestaurtinib_02482_R1,Plate:MR011",0.0189 µM
same,potency estimated from few doses,"compound concentrations:100 nM and 1000 nM (sheet 'Lestaurtinib' of Supplementary Table 1),run:Lestaurtinib_02482_R2,Plate:MR011",0.0193 µM
same,potency estimated from few doses,"compound concentrations:100 nM and 1000 nM (sheet 'Lestaurtinib' of Supplementary Table 1),run:Lestaurtinib_02487_R1,Plate:MR012",0.0175 µM
same,potency estimated from few doses,"compound concentrations:100 nM and 1000 nM (sheet 'Lestaurtinib' of Supplementary Table 1),run:Lestaurtinib_02487_R3,Plate:MR012",0.0248 µM
same,potency estimated from few doses,"compound concentrations:100 nM and 1000 nM (sheet 'Lestaurtinib' of Supplementary Table 1),run:Lestaurtinib_02496_R2,Plate:MR013",0.0176 µM
same,potency estimated from few doses,"compound concentrations:100 nM and 1000 nM (sheet 'Lestaurtinib' of Supplementary Table 1),run:Lestaurtinib_02566_R2,Plate:MR014",0.0211 µM
same,potency estimated from few doses,"compound concentrations:100 nM and 1000 nM (sheet 'Lestaurtinib' of Supplementary Table 1),run:Lestaurtinib_02572_R1,Plate:MR015",0.0211 µM
same,potency estimated from few doses,"compound concentrations:100 nM and 1000 nM (sheet 'Lestaurtinib' of Supplementary Table 1),run:Lestaurtinib_02572_R3,Plate:MR015",0.0179 µM
same,potency estimated from few doses,"compound concentrations:100 nM and 1000 nM (sheet 'Lestaurtinib' of Supplementary Table 1),run:Lestaurtinib_02577_R1,Plate:MR016",0.0218 µM
same,potency estimated from few doses,"compound concentrations:100 nM and 1000 nM (sheet 'Lestaurtinib' of Supplementary Table 1),run:Lestaurtinib_02577_R2,Plate:MR016",0.0211 µM
same,potency estimated from few doses,"compound concentrations:100 nM and 1000 nM (sheet 'Lestaurtinib' of Supplementary Table 1),run:Lestaurtinib_02577_R3,Plate:MR016",0.0209 µM
same,potency estimated from few doses,"compound concentrations:100 nM and 1000 nM (sheet 'Lestaurtinib' of Supplementary Table 1),run:Lestaurtinib_02584_R1,Plate:MR017",0.0218 µM
same,potency estimated from few doses,"compound concentrations:100 nM and 1000 nM (sheet 'Lestaurtinib' of Supplementary Table 1),run:Lestaurtinib_02584_R2,Plate:MR017",0.0197 µM
same,potency estimated from few doses,"compound concentrations:100 nM and 1000 nM (sheet 'Lestaurtinib' of Supplementary Table 1),run:Lestaurtinib_02601_R1,Plate:MR018",0.0211 µM
same,potency estimated from few doses,"compound concentrations:100 nM and 1000 nM (sheet 'Lestaurtinib' of Supplementary Table 1),run:Lestaurtinib_02601_R2,Plate:MR018",0.0256 µM
same,potency estimated from few doses,"compound concentrations:100 nM and 1000 nM (sheet 'Lestaurtinib' of Supplementary Table 1),run:Lestaurtinib_02601_R3,Plate:MR018",0.0217 µM
same,potency estimated from few doses,"compound concentrations:100 nM and 1000 nM (sheet 'Lestaurtinib' of Supplementary Table 1),run:Lestaurtinib_02606_R1,Plate:MR019",0.0191 µM
same,potency estimated from few doses,"compound concentrations:100 nM and 1000 nM (sheet 'Lestaurtinib' of Supplementary Table 1),run:Lestaurtinib_02606_R2,Plate:MR019",0.0208 µM
same,potency estimated from few doses,"compound concentrations:100 nM and 1000 nM (sheet 'Lestaurtinib' of Supplementary Table 1),run:Lestaurtinib_02606_R3,Plate:MR019",0.0219 µM
same,potency estimated from few doses,"compound concentrations:100 nM and 1000 nM (sheet 'Lestaurtinib' of Supplementary Table 1),run:Lestaurtinib_02624_R1,Plate:MR020",0.0175 µM
same,potency estimated from few doses,"compound concentrations:100 nM and 1000 nM (sheet 'Lestaurtinib' of Supplementary Table 1),run:Lestaurtinib_02624_R3,Plate:MR020",0.0157 µM
same,potency estimated from few doses,"compound concentrations:100 nM and 1000 nM (sheet 'Lestaurtinib' of Supplementary Table 1),run:Lestaurtinib_02724_R2,Plate:MR021",0.0213 µM

# From paper PMC11062922 (Nature Chemical Biology, 2023)
